Assay results from PubChem BioAssay (Tox21).
Where “and” joins values, the source holds several entries; their conditions need not be identical. Equal values may be shown once. Records with an inconclusive call do not appear. Where a call stands in place of a potency, no number is given. Calls of active or inactive are those of the source. The call rests on the fitted dose curve; in most records, active means well fitted cell-killing curve with a large enough effect in the repeat runs; inconclusive means weak or mixed curves, or effect the other way; inactive means no such curve, though single readings can be large or run the other way.

experiment: qHTS assay for identifying genotoxic compounds that show differential cytotoxicity against isogenic chicken DT40 cell lines with known DNA damage response pathways - wild type cell line (AID 743012); conditions: DT40 wild type chicken cells viability, CellTiter-Glo, 40 h; series mostly up to 68.4 µM; further: nearly all actives have a fitted effect of over 60% in size
Excerpt: U.S. Tox21 Program National Center for Advancing Translational Sciences [NCATS] NIH Chemical Genomics Center [NCGC] U.S. Environmental Protection Agency [EPA] National Institutes of Environmental Health Sciences [NIEHS] National Toxicology Program [NTP] U.S. Food and Drug Administration [FDA] Tox21 Assay Overview: DNA repair pathways play a critical role in cellular homeostasis by repairing DNA damage induced by endogenous processes and xenobiotics. Isogenic chicken DT40 cell lines deficient in different DNA repair pathways can be used to identify genotoxic compounds and aid in characterizing the nature of the DNA damage induced. Two DNA repair-deficient cell lines with disrupted genes, Rad54/Ku70 or Rev3, were used to screen the Tox21 10K compound library. Possible genotoxicity was based on the presence of a significant increase in cytotoxicity in one or more of the DNA repair-deficient cell lines compared to that observed in the parental DNA repair-proficient cell line. CellTiter Glo viability assay (Promega, Madison, WI) was used to measure cell viability in these cells after compound treatment. This assay includes the data from the wild type cell line.
Tox21 Assay Protocol Summary: 300 DT40 wild type cells in 5 uL/well were dispensed into white, solid-bottom 1536-well plates using a Multidrop Combi (ThermoFisher Scientific, Waltham, MA) dispenser. After the assay plates were incubated at 37 C/5% CO2 for approximately 0.5 hour, 23 nL of compounds dissolved in DMSO, positive controls or DMSO only was transferred into the assay plate by a pintool work station (Kalypsys, San Diego, CA). The assay plates were incubated at 37 C/5% CO2 for 40 hours. After 5 uL per well of CellTiter-Glo reagent was added into each well of the assay plates, the plates were incubated for 30 min at room temperature and the luminescence intensity of the plates was measured using a ViewLux (PerkinElmer, Shelton, CT) plate reader.
Potency means the concentration at half of the fitted maximal effect.

| Structure (SMILES) | Potency |
| --- | --- |
| CCC(C)(C)C1CCC(OC)CC1 (stereo not given) | inactive |
| CCCCNc1ccccc1 | inactive |
| CSc1nc(NC2CC2)nc(NC(C)(C)C)n1 | 54.5 µM (active) |
| OCCN1C[C@H](O)[C@@H](O)[C@H](O)[C@H]1CO | inactive |
| Nc1nc(F)nc2c1ncn2[C@@H]1O[C@H](CO)[C@@H](O)[C@@H]1O | 841 nM (active) and 1.68 µM (active) |
| CN(C)C(=O)C(CCN1CCC(O)(c2ccc(Cl)cc2)CC1)(c1ccccc1)c1ccccc1 | 5.96 µM (active) |
| C[N+](C)(C)CC[N+]1(C)Cc2c(Cl)c(Cl)c(Cl)c(Cl)c2C1 | inactive |
| c1ccc(SCCSc2ccccc2)cc1 | inactive |
| C#CC(C)(O)CC(C)C (stereo not given) | inactive |
| C=C(C)[C@H]1CC=C(C)CC1 | inactive |
| CCCCc1ccc(N)cc1 | inactive |
| COc1ccc(COC=O)cc1 | inactive |
| Cc1ccccc1C(=O)O | inactive |
| CCCC(C)CO (stereo not given) | inactive |
| CC(C)=CC(=O)O | inactive |
| CCCCCCCCCCCCCCC | inactive |
| C=C(C)C(=O)OCCC(C)OC(=O)C(=C)C (stereo not given) | inactive |
| C=CCSCC1Nc2cc(Cl)c(S(N)(=O)=O)cc2S(=O)(=O)N1 (stereo not given) | inactive |
| C/C=C1\C(=O)C[C@H]2[C@@H]3CCC4=CC(=O)CC[C@]4(C)[C@H]3CC[C@]12C | 18.9 µM (active) |
| CCC(C)OC(=O)N1CCCCC1CCO (stereo not given) | inactive |

| Structure (SMILES) | Potency |
| --- | --- |
| CC(C)(C)N(CCO)CCO | inactive |
| CCCC(=O)O[C@]1(C(=O)CCl)[C@@H](C)C[C@H]2[C@@H]3CCC4=CC(=O)C=C[C@]4(C)[C@@]3(F)C(=O)C[C@@]21C | 6.68 µM (active) |
| NS(=O)(=O)c1cc2c(cc1C(F)(F)F)NC(Cc1ccccc1)NS2(=O)=O (stereo not given) | inactive |
| CCCOc1ccccc1-c1nc2n[nH]nc2c(=O)[nH]1 | inactive |
| C1C2OC2C2C1C1CC2C2OC12 (stereo not given) | inactive |
| CC(C)c1cccc(O)c1 | inactive |
| CCOC(=O)Nc1ccc2c(c1)N(C(=O)CCN1CCOCC1)c1ccccc1S2 | inactive |
| N#CC1(O)CCCCC1 | inactive |
| O=C(O)c1ccccc1-c1ccc(C(F)(F)F)cc1 | inactive |
| COC(=O)[C@H]1[C@H]2C[C@@H]3c4[nH]c5cc(OC)ccc5c4CCN3C[C@H]2C[C@@H](OC(=O)COc2ccc(OC)cc2)[C@@H]1OC | 21.1 µM (active) |
| COc1cc(C)cc(O)c1 | inactive |
| CN(C)CCn1nnnc1SCC1=C(C(=O)O)N2C(=O)[C@@H](NC(=O)Cc3csc(N)n3)[C@H]2SC1 | inactive |
| OC/C=C/c1ccccc1 | inactive |
| CC(=O)OC(C)(C)C | inactive |
| CC1=CC(=O)CCC1 | inactive |
| CC(=O)N[C@@H](CCC(N)=O)C(=O)O | inactive |
| COC[C@H](c1ccc(C(F)(F)F)cc1)N1CCN(C2(C)CCN(C(=O)c3c(C)ncnc3C)CC2)C[C@H]1C | 29.8 µM (active) |
| OCC(CO)(CO)COCC(CO)(CO)CO | inactive |
| Cc1ccc(N)cc1[N+](=O)[O-] | inactive |
| O=C(O)c1ccc[n+]([O-])c1 | inactive |
